{
  "source": "PubChem BioAssay (EPA / NIEHS)",
  "note": "Records with an inconclusive call do not appear. Calls of active or inactive are those of the source. Rule for the calls, unless noted: active = hit-call score of the fitted dose curve at least 0.9, where 1 is the maximum; inconclusive = response in the unintended direction; inactive = score below 0.9.",
  "data": [
    {"test": "CCTE_Shafer_MEA_dev_per_burst_spike_percent: CCTE's Neural Network Formation Assay for Percent of Spikes in a Burst, Shafer Lab (AID 2284032; active = hit-call score of the fitted dose curve at least 0.9, where 1 is the maximum; inactive = score below 0.9;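 for AC50: fitted as a decrease in burst spike percentage below DMSO baseline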)", "procedure,_shortened": "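Rat primary cortical neurons on 16-electrode MEA wells, dosed from plating day 0 for 12 days with renewal on DIV 5 and 9; spikes-in-bursts percentage averaged over bursting electrodes, collapsed as AUC across days 5, 7, 9, 12; loss direction versus DMSO.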", "values": [
      {"smiles": "Cn1c(=O)c2c(ncn2C)n(C)c1=O", "outcome": "inactive"},
      {"smiles": "COc1ccc(-n2nc(C(F)F)cc2-c2ccc(S(C)=O)cc2)cc1", "note": "(stereo unspecified)", "outcome": "inactive"},
      {"smiles": "CCC(C)(C)C(=O)O[C@H]1C[C@@H](C)C=C2C=C[C@H](C)[C@H](CC[C@@H]3C[C@@H](O)CC(=O)O3)[C@H]21", "AC50": "2.74 µM (active)"},
      {"smiles": "CC[C@H](C)C(=O)O[C@H]1C[C@@H](C)C=C2C=C[C@H](C)[C@H](CC[C@@H]3C[C@@H](O)CC(=O)O3)[C@H]21", "AC50": "10 µM (active)"},
      {"smiles": "NC(=O)NO", "outcome": "inactive"},
      {"smiles": "CNCc1ccc(NC(=O)c2c[nH]c3c2C(=O)CCC3)cc1", "AC50": "1.98 µM (active)"},
      {"smiles": "CC[C@H]1OC(=O)[C@H](C)[C@@H](O[C@H]2C[C@@](C)(OC)[C@@H](O)[C@H](C)O2)[C@H](C)[C@@H](O[C@@H]2O[C@H](C)C[C@H](N(C)C)[C@H]2O)[C@](C)(O)C[C@@H](C)C(=O)[C@H](C)[C@@H](O)[C@]1(C)O", "outcome": "inactive"},
      {"smiles": "O=P(OC(CCl)CCl)(OC(CCl)CCl)OC(CCl)CCl", "outcome": "inactive"},
      {"smiles": "Nc1nc2ncc(CNc3ccc(C(=O)N[C@@H](CCC(=O)O)C(=O)O)cc3)nc2c(=O)[nH]1", "outcome": "inactive"},
      {"smiles": "O=C1CCC(N2C(=O)c3ccccc3C2=O)C(=O)N1", "note": "(stereo unspecified)", "outcome": "inactive"}
    ]},
    {"test": "CCTE_Deisenroth_AIME_384WELL_CTox_Active: Cytotoxicity Assessment (CTOX) in CCTE's 384-well Estrogen Receptor Transactivation Assay with AIME metabolic competence (metabolism positive), Deisenroth Lab (AID 2284037);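 note: chemicals first conditioned 2 h by alginate-bound induced rat liver S9 before cells; activity means signal loss indicating cell death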", "procedure,_shortened": "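Cytotoxicity in VM7Luc4E2 breast cells, 24 hour, measured as protease-substrate fluorescence loss, after 2-hour metabolic conditioning with induced rat hepatic S9 in alginate microspheres. Concentrations 0.002 - 200 uM, 10 points, bidirectional fitting.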", "values": [
      {"smiles": "Cn1c(=O)c2c(ncn2C)n(C)c1=O", "outcome": "inactive"},
      {"smiles": "CCOCCOCCOCCO", "outcome": "inactive"},
      {"smiles": "Cc1ccc(O)cc1", "outcome": "inactive"},
      {"smiles": "COCCOc1cc2cc(C(=O)NC3CCN(C(C)C)CC3)n(CC(=O)Nc3ccc(Cl)cn3)c2cn1", "outcome": "inactive"},
      {"smiles": "O=C(O)c1cc(N=Nc2ccc(S(=O)(=O)Nc3ccccn3)cc2)ccc1O", "AC50": "100 µM (active)"},
      {"smiles": "O=C(O)c1cccc(Oc2ccccc2)c1", "outcome": "inactive"},
      {"smiles": "COCCOCCOCCOC", "outcome": "inactive"},
      {"smiles": "COc1cccc(-c2ccc(/C=C\\CN3CCCCCC3)cc2Cl)c1", "outcome": "inactive"},
      {"smiles": "Nc1ccc(Nc2ccccc2)cc1", "outcome": "inactive"},
      {"smiles": "CCCCCCc1ccc(O)cc1O", "AC50": "104 µM (active)"},
      {"smiles": "COc1ccc2sc(C(=O)Nc3nnn[nH]3)c(OC(C)C)c2c1", "AC50": "45 µM (active)"},
      {"smiles": "Oc1ccc2c(c1)-c1ccccc1C2", "outcome": "inactive"},
      {"smiles": "O=c1n(CC2CO2)c(=O)n(CC2CO2)c(=O)n1CC1CO1", "note": "(stereo unspecified)", "AC50": "136 µM (active)"},
      {"smiles": "CNCc1ccc(NC(=O)c2c[nH]c3c2C(=O)CCC3)cc1", "outcome": "inactive"},
      {"smiles": "On1ccccc1=S", "outcome": "inactive"},
      {"smiles": "CCN(C(=O)c1cc(C)cc(OC[C@H](C)Nc2ccncc2)c1)C(C)C", "outcome": "inactive"},
      {"smiles": "CCOC(=O)c1ccc(C2CCC(NC[C@H](O)COc3ccc(O)c(NS(C)(=O)=O)c3)CC2)cc1", "note": "(stereo partly specified)", "AC50": "100 µM (active)"},
      {"smiles": "Cn1c(=O)cc(Oc2ccc(F)cc2F)c2cnc(NCC(C)(C)O)nc21", "outcome": "inactive"},
      {"smiles": "CCCN(C1CCN(C(=O)C2CCNCC2)CC1)[C@@H]1CCc2ccc(OC)cc2C1", "outcome": "inactive"},
      {"smiles": "CC(=O)OCCC(C)C", "outcome": "inactive"},
      {"smiles": "CC(C)c1cccc(C(C)C)c1N1C(=O)c2ccc(O)cc2C1=O", "outcome": "inactive"},
      {"smiles": "Cc1c(-c2cccnc2)c2ccccc2n1CCCCC(=O)O", "outcome": "inactive"},
      {"smiles": "CC1=CC(=O)CC(C)(C)C1", "outcome": "inactive"},
      {"smiles": "CC(C)=CCC/C(C)=C\\CO", "outcome": "inactive"},
      {"smiles": "CC(C)CCCCCCCOC(=O)CCCCC(=O)OCCCCCCCC(C)C", "outcome": "inactive"},
      {"smiles": "CCCCCCCCO", "outcome": "inactive"}
    ]}
  ]
}
